Bioassay records deposited in PubChem BioAssay by National Center for Advancing Translational Sciences (NCATS).
RORgamma inh: ROR gamma (mouse) transcription inhibition. P51450. Drosophila S2 Gal4-RORgamma UAS-luciferase reporter, 20 h. Potency, µM (highest dose often 53.6 µM), without a hit: top-dose activity change, negative = inhibition, hits mostly inhibitors. 310,000 tested, 5.4% active. AID 2551; further: potency means the concentration at half of the fitted maximal effect; nearly all actives have a fitted effect of over 60% in size
Target sequence (P51450 whole entry, looked up, the tested form may be a part): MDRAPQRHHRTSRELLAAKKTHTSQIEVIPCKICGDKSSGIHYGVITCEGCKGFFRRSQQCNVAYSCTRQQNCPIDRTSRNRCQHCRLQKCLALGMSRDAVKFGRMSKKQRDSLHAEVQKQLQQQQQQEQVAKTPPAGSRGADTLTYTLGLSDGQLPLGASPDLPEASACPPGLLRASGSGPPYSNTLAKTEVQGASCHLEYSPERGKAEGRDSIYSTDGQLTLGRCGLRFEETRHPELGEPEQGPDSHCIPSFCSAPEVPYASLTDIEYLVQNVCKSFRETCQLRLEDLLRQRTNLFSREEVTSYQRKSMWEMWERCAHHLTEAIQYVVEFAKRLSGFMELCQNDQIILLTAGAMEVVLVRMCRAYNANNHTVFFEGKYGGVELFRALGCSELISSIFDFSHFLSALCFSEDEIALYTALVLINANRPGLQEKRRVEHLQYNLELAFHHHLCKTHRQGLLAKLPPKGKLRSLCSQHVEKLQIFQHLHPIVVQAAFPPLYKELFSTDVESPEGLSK
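Using a luciferase readout, inhibitors were identified by reduced reporter activity in Drosophila cells coexpressing a copper-inducible Gal4–ROR gamma fusion and UAS-driven Photinus luciferase, incubated 20 hr after 700 uM copper sulfate.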
TDP1 cell CPT: growth inhibition of DT40 Tdp1-/-;hTDP1 cells with camptothecin (screen for TDP1 inhibitors) | chicken DT40 Tdp1-/-;hTDP1 cells + 20 nM CPT, ATP luminescence, 48 h | 420,000 tested, 12% active | AID 686979 | Potency, µM (highest dose often 46.2 µM), for inactives: top-dose activity change, negative = growth inhibition, most hits filed as inhibitors; further: potency means the concentration at half of the fitted maximal effect; nearly all actives have a fitted effect of over 55% in size
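Chicken DT40 Tdp1-/- cells complemented with human TDP1, 400 cells/well, exposed to compounds plus 20 nM camptothecin for at least 48 h at 37 C; viability read as ATP content by CellTiter-Glo luminescence.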
DT40 TDP1 no CPT: qHTS for Inhibitors of human tyrosyl-DNA phosphodiesterase 1 (TDP1): qHTS in cells in absence of CPT; DT40 Tdp1-/- hTDP1 cells, no CPT, ATP luminescence, 48 h; Potency, µM (series often up to 46.2 µM), without a hit: at the top dose activity change, negative = growth inhibition, hits mostly inhibitors; 420,000 tested, 15% active; further: potency means the concentration at half of the fitted maximal effect; nearly all actives have a fitted effect of over 55% in size
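Seeded 400 DT40-hTDP1 cells/well (vehicle DMSO, no 20 nM CPT); pinned compounds; ≥48 hr at 37 °C; CellTiter-Glo luminescence as viability measure.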
LDHA block: LDHA (human) enzyme inhibition; purified LDHA, NADH/diaphorase-resazurin fluorescence; hits give low values; activity change, % (values are at about 110 or 230 µM); 480,000 tested, 0.15% active; AID 1347041; in the data active means activity change below about -30%; inconclusive means mostly about -25% to -30%;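 further: plate controls were DMSO wells for no effect and wells without enzyme for full effect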
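Remaining NADH was detected by diaphorase (0.133 mg/mL) converting 37 µM resazurin to fluorescent resorufin, read at 0 and 20 minutes. The preceding 5-minute room-temperature reaction used 2 nM LDHA, 0.2 mM sodium pyruvate and 0.06 mM NADH at pH 7.4.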
IL1B secr inh: inhibitors of inflammasome signaling (IL-1 beta secretion). THP-1 LPS/ATP IL-1B secretion, AlphaLISA, 16 h; hits give low values. activity change, % at 57.5 µM. AID 743279. 360,000 tested, 4.7% active; in the data active means activity change below about -50%; inconclusive means mostly about -30% to -49%
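Secreted IL-1B measured by AlphaLISA bead assay after 16 h compound exposure of THP-1 cells; compounds (final up to 57.5 uM) added 1 h before LPS (250 ng/mL) and ATP (1.25 mM) stimulation; lower signal means less secretion.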
VP16 counter: inhibits Gal4-VP16 luciferase reporter, ROR gamma counter-screen | 310,000 tested, 3.5% active | Drosophila S2 Gal4-VP16 UAS-luciferase, luminescence, 20 h | Potency, µM (highest dose often 53.6 µM), inactives show at the top dose activity, negative = inhibition, most hits filed as inhibitors;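 further: Gal4-VP16 expression switched on by copper sulfate through the metallothionein promoter; potency means the concentration at half of the fitted maximal effect; nearly all actives have a fitted effect of over 50% in size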
Starred values were filed as active, the others as inactive; u = inconclusive; x = not tested or not shown. An excerpt weighted towards active compounds, which were near 18% of everything screened. Unless noted, the call rests on the fitted dose curve; in most records, active means well fitted curve in the direction sought with a large enough effect; inconclusive means small, poorly fitted or top-dose-only effect, or another doubt; inactive means no such curve, though single readings can be large; an effect the other way counts as inactive or inconclusive. Unless noted, on the % scale 0 is the no-effect control and ±100 the full control effect.

SMILES	RORgamma inh	TDP1 cell CPT	DT40 TDP1 no CPT	LDHA block	IL1B secr inh	VP16 counter
COc1ccc(-n2c(CCc3ccccc3)nnc2SCC(=O)NCc2ccccc2)cc1	u	u	u	-5.4	-51.8*	u
Cc1ccc(NC(=O)c2cccs2)cc1S(=O)(=O)Nc1cccc(Cl)c1	44.2%	-13.2%	u	-3.3	-131.0*	u
O=C(CN(c1cccc(Br)c1)S(=O)(=O)c1ccccc1)N/N=C/c1cc([N+](=O)[O-])ccc1O	x	u	u	-2.6	118.0	x
Cc1nn2c(=O)cc(COc3ccc(/C=C(\C#N)C(=O)Nc4ccccc4C)cc3)nc2s1	x	13.6%	u	2.7	x	x
O=C(NC12CC3CC(CC(C3)C1)C2)C(F)(F)F	x	x	x	3.1	x	x
COC(=O)/C=C/c1cc(O)ccc1O	x	0.731µM*	1.16µM*	x	x	x
COc1cc(C(=O)NC(c2ccccc2Cl)c2cc(Cl)c3cccnc3c2O)cc(OC)c1OC (stereo not drawn)	x	13µM*	20.6µM*	1.3	x	x
O=C(c1ccccc1)N1CCC(c2nc(-c3ccc(S(=O)(=O)NCC4CCCO4)cc3)no2)CC1 (stereo not drawn)	-43.4%	10.3µM*	10µM*	-1.7	-72.0*	8.91µM*
COC(=O)c1ccc(C2c3c(oc4ccccc4c3=O)C(=O)N2CCCN2CCOCC2)cc1 (stereo not drawn)	u	20.6µM*	u	1.4	-21.3	-4.1%
O=C(O)CC1(CC(=O)N2CCN(C(=O)CC3(CC(=O)O)CCCCC3)CC2)CCCCC1	x	x	x	1.1	x	x
C/C(=N\OC(=O)c1ccc(F)cc1)c1ccc(C)cc1	x	x	x	4.4	x	x
O=C(C1CCN(S(=O)(=O)c2cccc3nsnc23)CC1)N1CCc2ccccc21	30.1%	u	u	-0.6	-1.2	-2.6%
CCCOc1ccc(C2C(=O)N(C3CCCCC3)CC(=O)N2CCC)cc1OC (stereo not drawn)	6.3%	u	u	-0.1	-14.8	0.1%
Fc1cccc(CSc2nc(NCCc3ccccc3)c3ccccc3n2)c1	x	16.4µM*	23.1µM*	-4.3	x	x
CN(C(=O)COc1ccc(Br)cc1Cl)C1CCCCC1	26.4%	u	u	-2.7	-52.2*	20.1%
COC(=O)c1cc2oc(C)cc2n1Cc1ccccc1C	x	x	x	1.0	x	x
COCC(C)N1CC(O)=C(c2nc(-c3ccc(Cl)cc3)cs2)C1=N (stereo not drawn)	-5.9%	-26.7%	-28.1%	-4.2	-53.3*	-4.3%
COc1ccc(CC(=O)Nc2ccc(C(=O)Nc3ccccc3C(=O)O)cc2)cc1OC	13.8%	-12.1%	-21.2%	-37.4*	20.5	-12.9%
CSc1ccc(C(=O)C2CCCN(C(=O)CCCn3cncn3)C2)cc1 (stereo not drawn)	-5.4%	u	u	-6.3	-2.1	-13.1%
Cc1c(C(=O)Nc2ccc(S(=O)(=O)N(C)C3CCN(C)CC3)cc2)oc2ccccc12	x	20.6µM*	18.4µM*	-5.5	-52.3*	x
CC1(C(=O)NCc2ccccc2)Cc2c(-c3cccc(C(F)(F)F)c3)ccnc2O1 (stereo not drawn)	x	3.66µM*	5.8µM*	-1.3	68.0	x
Cc1ccc(NCc2cc3cc4c(cc3n(CC(=O)Nc3ccc(F)cc3F)c2=O)OCCO4)cc1	x	x	x	7.4	x	x
Cc1ccc(NS(=O)(=O)c2ccc(-c3cnc(C4CC4)o3)cc2)cc1F	x	x	x	10.5	x	x
O=C(C1CCCN(S(=O)(=O)c2cccc3nsnc23)C1)N1CCc2ccccc2C1 (stereo not drawn)	40.1%	u	23.1µM*	1.1	u	-0.6%
COc1ccc(OC)c(CCNC(=O)CC2(CC3=NS(=O)(=O)c4ccccc4N3)CCCC2)c1	29.9%	11.6µM*	u	2.8	-13.3	-0.6%
SMILES	RORgamma inh	TDP1 cell CPT	DT40 TDP1 no CPT	LDHA block	IL1B secr inh	VP16 counter
CC(=O)N1CCc2cc(NC(=O)C3(C)CCN3Cc3ccccc3OC(F)F)ccc21 (stereo not drawn)	x	25.9µM*	18.4µM*	-5.9	-9.4	x
Cc1ccc2nc(SCC(=O)Nc3sc4c(c3C#N)CCC4)[nH]c2c1	x	x	x	-0.6	x	x
CCOC(=O)C1=C(C)N=c2s/c(=C\c3cccc(OCC(=O)O)c3)c(=O)n2C1c1ccccc1OC (stereo not drawn)	16.1%	-21.6%	-9.2%	1.9	1.2	-2.5%
O=C(NCCCc1ccccc1)c1cc(=O)[nH]c2ccccc12	x	x	x	-7.6	x	x
CC1=C(C(=O)Nc2ccc(C)cc2C)C(c2ccc(C(C)C)cc2)NC(=S)N1 (stereo not drawn)	x	x	x	-24.3	x	x
CCn1cc(Cl)c(C(=O)N2N=C(c3ccc4ccccc4c3)CC2c2ccccc2O)n1 (stereo not drawn)	u	u	14.6µM*	1.7	u	15.8µM*
COC(=O)CN1C(=S)N(Cc2ccccc2)C(=O)C1CC(=O)Nc1ccc(Br)cc1 (stereo not drawn)	u	16.4µM*	u	-1.7	-18.0	0.8%
O=C(O)c1ccccc1SCc1ccc(Br)cc1	x	x	x	3.5	x	x
CC(=O)N1c2c(cc(Br)cc2S(=O)(=O)N2CCN(C(=O)c3ccco3)CC2)CC1C (stereo not drawn)	22.6%	20.6µM*	18.4µM*	1.1	-0.4	13.6%
COc1cccc(C(=O)Nc2cnc3ccccc3c2)c1	x	x	x	8.5	x	x
CCn1c(=N)n(CC(=O)c2ccco2)c2ccccc21	-17.3%	13µM*	u	0.0	18.3	5.9%
COc1ccc(Br)cc1CNC(=O)CCc1cn(Cc2ccc(C)cc2)c2ccccc12	x	u	23.1µM*	3.2	x	x
c1ccc(Nc2nc(N3CCCC3)nc(N3CCOCC3)n2)cc1	x	x	x	-14.3	x	x
O=[N+]([O-])c1ccc(N2N=C(c3ccccc3)CC2c2ccccc2O)cc1 (stereo not drawn)	10.8%	x	x	x	x	u
CCCCNC(=O)C1(C)CCN1Cc1cccc2c(OC)cc(C(=O)OCC)cc12 (stereo not drawn)	x	u	13µM*	1.4	u	x
Cc1cc(N2C(=O)C(=O)/C(=C(/O)c3ccc(Br)cc3)C2c2cccc(O)c2)no1 (stereo not drawn)	x	x	x	-0.4	x	x
Oc1c(C=C2N=c3ccccc3=N2)sc(=S)n1C1CCCC1	3.3%	-7.1%	-39.9%	-3.0	-5.3	u
N#CCc1nc(C(c2ccccc2)c2ccccc2)no1	u	10.7%	0.8%	-5.5	u	-16.8%
CCOC1CCN(C(=O)c2ccccc2-c2ncc(-c3ccc(C)cc3)o2)CC1	x	x	x	1.7	x	x
Cc1cccc(NC(=O)c2ccccc2OCC(=O)c2ccccc2)c1	-0.1%	u	16.4µM*	-8.6	u	13.8%
C[C@@H]1CC2[C@@H]3C[C@H](F)C4=CC(=O)C(Cl)=C[C@]4(C)[C@@]3(F)[C@H](O)C[C@]2(C)[C@@]1(O)C(=O)CO (stereo partly drawn)	-4.1%	x	x	x	x	9.0%
